DT40 TDP1 no CPT: qHTS for Inhibitors of human tyrosyl-DNA phosphodiesterase 1 (TDP1): qHTS in cells in absence of CPT; DT40 Tdp1-/- hTDP1 cells, no CPT, ATP luminescence, 48 h; Potency, µM (highest dose often 46.2 µM), inactives show at the top dose activity change, negative = growth inhibition, most hits filed as inhibitors; 420,000 tested, 15% active; also: potency is read from the fitted curve at half-maximal effect; nearly all actives have a fitted effect of over 55% in size
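Growth kinetics read by CellTiter-Glo luminescence after ≥48 hr at 37 °C. Cells: DT40 Tdp1-/- stably carrying human TDP1, 400 per well, compound exposure in the absence of CPT (DMSO vehicle).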
IL1B secr inh: qHTS for Inhibitors of Inflammasome Signaling: IL-1-beta AlphaLISA Primary Screen; THP-1 LPS/ATP IL-1B secretion, AlphaLISA, 16 h; stronger effect = lower value; activity change, % at 57.5 µM; 360,000 tested, 4.7% active; AID 743279, 2014; in the data active = activity change below about -50%; inconclusive = mostly about -30% to -49%
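THP-1 cells pretreated 1 hr with compounds (up to 57.5 uM final), then stimulated with LPS (250 ng/mL final) plus ATP (1.25 mM final); secreted IL-1B measured by AlphaLISA after 16 hr, decreased signal indicating inhibition.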
DT40 TDP1 CPT: qHTS for Inhibitors of human tyrosyl-DNA phosphodiesterase 1 (TDP1): qHTS in cells in presence of CPT | chicken DT40 Tdp1-/-;hTDP1 cells + 20 nM CPT, ATP luminescence, 48 h | Potency, µM (top dose mostly 46.2 µM), inactives show at the top dose activity change, negative = growth inhibition, usual class: inhibitors | 420,000 tested, 12% active; also: potency is read from the fitted curve at half-maximal effect; nearly all actives have a fitted effect of over 55% in size
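Chicken DT40 Tdp1-/- cells complemented with human TDP1, 400 cells/well, exposed to compounds plus 20 nM camptothecin for at least 48 h at 37 C; viability read as ATP content by CellTiter-Glo luminescence.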
12-LOX inh: Primary qHTS assay for inhibitors of human arachidonate 12S-lipoxygenase (ALOX12): Round 2 | 580,000 tested, 1.1% active | Polyunsaturated fatty acid lipoxygenase ALOX12 (Homo sapiens), P18054 | AID 1671190, 2021 | Potency, µM (top dose mostly 108 µM), inactives show at the top dose activity change, negative = inhibition, usual class: inhibitors | purified 12hLO, xylenol orange hydroperoxide absorbance; also: potency is read from the fitted curve at half-maximal effect
Target sequence (P18054 whole entry, looked up): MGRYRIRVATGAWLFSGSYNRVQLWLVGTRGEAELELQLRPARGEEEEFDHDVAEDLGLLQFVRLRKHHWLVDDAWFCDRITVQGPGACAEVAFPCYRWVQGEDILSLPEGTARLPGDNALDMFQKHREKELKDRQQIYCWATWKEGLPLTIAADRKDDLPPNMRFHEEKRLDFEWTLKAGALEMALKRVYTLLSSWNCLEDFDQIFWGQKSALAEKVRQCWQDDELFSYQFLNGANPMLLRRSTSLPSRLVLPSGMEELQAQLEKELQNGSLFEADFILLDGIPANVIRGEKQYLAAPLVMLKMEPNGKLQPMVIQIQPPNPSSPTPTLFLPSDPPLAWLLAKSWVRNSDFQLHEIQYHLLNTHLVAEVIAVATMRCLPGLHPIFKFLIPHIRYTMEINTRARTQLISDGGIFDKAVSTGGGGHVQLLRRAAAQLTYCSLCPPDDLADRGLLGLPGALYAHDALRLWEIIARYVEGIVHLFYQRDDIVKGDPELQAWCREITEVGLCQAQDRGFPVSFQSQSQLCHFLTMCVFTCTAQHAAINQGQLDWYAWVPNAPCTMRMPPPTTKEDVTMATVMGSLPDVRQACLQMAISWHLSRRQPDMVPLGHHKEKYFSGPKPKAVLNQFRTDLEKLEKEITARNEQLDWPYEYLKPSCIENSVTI
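Purified human 12hLO at 150 nM in 25 mM Hepes, 0.01% Triton X-100, pH 7.0, preincubated 15 min at room temperature with compound. Reaction started with 40 uM arachidonic acid, 30 min at room temperature. Hydroperoxide measured by Fe-xylenol orange, 573/405 nm absorbance ratio.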
HT1080-NT tox: qHTS for induction of synthetic lethality in tumor cells producing 2HG: qHTS for the HT-1080-NT fibrosarcoma cell line | HT-1080-NT fibrosarcoma viability, CellTiter-Glo ATP luminescence, 48 h | Potency, µM (highest dose often 46.1 µM), without a hit: at the highest dose activity, negative = less viability, hits mostly cytotoxic | 360,000 tested, 1.6% active | AID 686970, 2013;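 also: NT is the 2HG producing partner of a matched IDH1 knockdown line; potency is read from the fitted curve at half-maximal effect; 0% = DMSO-treated cells and -100% = media-only wells without cells; nearly all actives have a fitted effect of over 55% in size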
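750 cells/well, RPMI + 5% FBS; 2 h settle, compound pin-transfer, 48 h at 37 degrees C. CellTiter-Glo 10 min RT, luminescence. Normalized to DMSO and media-only wells.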
HT1080 IDH1KD tx: qHTS for induction of synthetic lethality in tumor cells producing 2HG: qHTS for the HT-1080-IDH1KD cell line. HT-1080 IDH1 knockdown viability, ATP luminescence, 48 h. Potency, µM (doses to about 46.1 µM), without a hit: top-dose activity, negative = toxicity, actives largely listed as cytotoxic. 360,000 tested, 2% active;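 also: potency is read from the fitted curve at half-maximal effect; 0% = DMSO wells and -100% = cell-free medium wells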
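Using the IDH1-knockdown HT-1080 line run in the same batch and compound series as the NT line, viability after 48 h at 37 °C was determined by CellTiter-Glo luminescence and expressed as % activity.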
Numbers without * were called inactive; u = inconclusive; x = not tested or not shown; ! = not active in a repeat; [ ] = remark or other dose. The entries come from a sample that favours hits as a whole. Unless noted, calls follow the shape of the dose curve; as a rule, active = well fitted curve in the direction sought with a large enough effect; inconclusive = small, poorly fitted or top-dose-only effect, or another doubt; inactive = no such curve, though single readings can be large; an effect the other way counts as inactive or inconclusive. Unless noted, % is scaled to controls: 0 for no effect and ±100 for the full control effect.

SMILES	DT40 TDP1 no CPT	IL1B secr inh	DT40 TDP1 CPT	12-LOX inh	HT1080-NT tox	HT1080 IDH1KD tx
Cc1cc(C)c(N)cc1C	u	4.0	-12.3%	-9.7%	21.8%	7.1%
COc1cccc(C(=O)CCN[C@@H](C)[C@H](O)c2ccccc2)c1	23.7µM*	x	13.3µM*	x	x	x
COc1cc2c(cc1OC)-c1c(OC)c(OC)c(OC)c3ccnc(c13)C2=O	3.66µM*	u	4.11µM*	-10.4%	1.9%	1.9%
CC(C)(O)/C=C/C(=O)[C@](C)(O)C1[C@H](O)C[C@@]2(C)C3CC=C4C(C[C@H](O)[C@@H](O)C4(C)C)[C@]3(C)C(=O)C[C@]12C (stereo partly drawn)	0.326µM*	-86.7*	0.291µM*	x	1.3µM*	1.3µM*
CCOC(=O)c1ccc2c(c1)N(C)C(=O)c1ccccc1S2	u	13.2	u	x	4.8%	8.2%
Cc1c2cnn(CC(=O)N3CCC4(CC3)OCCO4)c(=O)c2c(C)n1Cc1ccc(F)cc1	u	-2.5	-22.3%	5.6%	1.9%	-3.1%
COC(=O)C1=C(c2ccc(F)cc2F)C[C@@H]2CC[C@H]1N2C(=O)N1CCCCC1	18.4µM*	17.4	13µM*	-4.1%	21.7%	6.3%
C=CCN(C)C(=O)[C@H]1CN2CCC1C[C@@H]2Cn1cc(CCO)nn1 (stereo partly drawn)	x	x	x	37.9%[176 µM]	x	x
S=C(NCCc1ccccc1)N1Cc2cc(-c3ccccc3)ccc2-n2nncc2C1	u	-3.5	u	u	-9.6%	u
Cn1nc(C(=O)N[C@@H]2COCC[C@@H]2OCc2cscn2)c2ccccc21	x	x	x	19.1%	x	x
N#CC(C#N)=NNc1ccc(OC(F)(F)F)cc1	1.12µM*	x	1.12µM*	u	x	x
CCCCCCCCCC[N+](C)(C)CCCCCCCCCC	0.944µM*	x	1.33µM*	x	x	x
Cc1nccc2c1[nH]c1ccccc12	23.7µM*!	-26.3	u	u	-19.2%	-13.8%
COc1ccc(-c2cnnn2-c2ccc(NC(=O)c3ccc(S(=O)(=O)N(C)C)cc3)cc2)cc1	18.4µM*	x	20.6µM*	4.3%	x	x
O=c1[nH]c(=O)n(-c2ccccc2F)c(O)c1/C=C1\C=Nc2ccccc21	20.6µM*	46.2	16.4µM*	0.0%	-23.9%	-15.2%
COc1ccc(-c2c(C(F)(F)F)oc3cc(OC(=O)N(C)C)ccc3c2=O)cc1	x	x	x	-18.2%	x	x
CC(C)c1ccc2c(c1)C(N1CCNCC1)Cc1ccc(F)cc1S2 (stereo not drawn)	25.9µM*	-97.3*	u	u	-8.2%	u
Cc1ccccc1-c1ccc2c(c1)C1c3c(-c4ccccc4)nnn3-c3ccccc3C(=O)N1CC2 (stereo not drawn)	29.1µM*	51.3	20.6µM*	u	-6.0%	-8.0%
Cc1cccc(CN2CCN(C(=O)Cc3n[nH]c(=O)c4ccccc34)CC2)c1	x	x	x	-3.1%	x	x
CCOc1ccc(C(=O)N2CCC(c3noc(-c4ccc(S(=O)(=O)N5CCCC5)cc4)n3)CC2)cc1	16.4µM*	x	u	-24.9%	x	x
CCOc1cc(C2NCc3ccccc3-n3cccc32)ccc1O (stereo not drawn)	u	-57.2*	23.1µM*	0.0%	-10.8%	-6.5%
CCN(CC)C(=O)Oc1nnc(SC(C)C)n1-c1ccc(Cl)c(Cl)c1	23.1µM*	-20.5	u	3.9%	-3.0%	-14.0%
COCCCn1c(N)c(C(=O)NCc2ccco2)c2nc3ccccc3nc21	u	-19.4	u	u	-0.9%	-8.8%
O=C(Cn1ncc2c3ccccc3n(Cc3ccccc3F)c2c1=O)N1CCC2(CC1)OCCO2	11.6µM*	u	23.1µM*	15.7%	24.5%	15.2%
O=C1NC2(CCN(Cc3cccnc3)C2)COc2ccccc21 (stereo not drawn)	x	x	x	84.2%[176 µM]	x	x
SMILES	DT40 TDP1 no CPT	IL1B secr inh	DT40 TDP1 CPT	12-LOX inh	HT1080-NT tox	HT1080 IDH1KD tx
CCOC(=O)C1=C(N)Oc2cc(C)oc(=O)c2C12C(=O)Nc1ccccc12 (stereo not drawn)	x	x	x	18.8%	x	x
COc1ccc2cc1Oc1ccc(cc1)C[C@H]1c3cc(c(OC)cc3CCN1C)Oc1c(OC)c(OC)cc3c1[C@H](C2)N(C)CC3	11.2µM*!	-95.8*	5.01µM*!	u	5.8µM*	14.6µM*
COc1cc2c(cc1OC1CCCC1)NC(=O)C21CCN(c2nc(C)cc(C)n2)CC1	x	x	x	2.6%[176 µM]	x	x
O=C(NCC1=C(c2ccc3ccccc3c2)C[C@@H]2CC[C@H]1N2Cc1ccco1)c1ccncc1	u	-8.3	u	-18.7%	-4.8%	-17.1%
COc1cccc(CN2CCCCCCNC(=O)[C@@H]3CCC[C@@H]32)n1	x	x	x	281.4%	x	x
Cc1ccc(Sc2ccc(C=C3C(=O)N(C)C(=O)N(C)C3=O)o2)cc1	18.4µM*	-12.1	18.4µM*	35.5µM*	25.2%	13.3%
Cc1c(O)c(O)cc2c1CC=C1[C@]3(C)CC[C@]4(C)CC[C@@](C)(C(=O)O)CC4[C@]3(C)CC[C@]12C (stereo partly drawn)	4.11µM*	x	7.31µM*	x	x	x
Cc1cc(C(=O)Nc2sc3c(c2C#N)CCC3)no1	u	0.0	u	u	10µM*	u

Bioassay records: PubChem BioAssay, National Center for Advancing Translational Sciences (NCATS)
